Each sequence was assayed against T1, ETS1 (UniProt P14921) (assay: ETS1 binding intensity (PBM fluorescence), ETS1 alone (arbitrary fluorescence units); higher = stronger binding). Details: ETS1 concentration 1 nM; RUNX1 concentration 0 nM.
T1 sequence: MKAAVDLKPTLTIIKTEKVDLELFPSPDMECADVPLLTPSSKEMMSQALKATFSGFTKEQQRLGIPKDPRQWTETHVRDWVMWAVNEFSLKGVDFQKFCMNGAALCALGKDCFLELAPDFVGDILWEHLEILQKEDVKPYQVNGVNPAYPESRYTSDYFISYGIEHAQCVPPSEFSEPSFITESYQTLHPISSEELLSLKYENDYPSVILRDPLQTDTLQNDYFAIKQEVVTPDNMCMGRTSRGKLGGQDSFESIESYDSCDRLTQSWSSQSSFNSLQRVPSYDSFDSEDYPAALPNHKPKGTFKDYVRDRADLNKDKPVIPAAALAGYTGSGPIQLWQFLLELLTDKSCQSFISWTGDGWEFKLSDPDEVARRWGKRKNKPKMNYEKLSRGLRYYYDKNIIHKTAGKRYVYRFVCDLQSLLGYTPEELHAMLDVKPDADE
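For RUNX1 binding intensity (PBM fluorescence), RUNX1 alone in this document: Full-length recombinant human RUNX1 bound to double-stranded 36-bp genomic probes on a high-density microarray, scored as Alexa488 fluorescence per spot via anti-RUNX1 antibody, median of four replicate spots.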

Compared with GTTGCAGGAAACGATGGGTTTTGTGGTATGAACTGC, AATGAAGGAGGGGCAGGATGTGGTCTTGGTGAATCA is higher in ETS1 binding intensity: 813 for the first, 2520 for the second.

First: CACCTCCTCTCCGGATGCGGTTTGTTCTGCTTGTAG
Second: TCAAGAAAACAGGAAACTCTCAAAACCAAGTTCTGA
The ETS1 binding intensity of the first is higher: 2580 for the first, 1430 for the second.

Going from CAGATCTGAAAGGGAAGTGGTTTCAAGAGGGTTCTT to GGGTCGCGGCCTTCCGGCGAACGCGGTTACCGTGGA, the ETS1 binding intensity falls from 967 to 555.

First: CAGAGCCAAACATGCGGAAGTGGTTACGTGTACTAG
Second: CATAGACCGGATGCCTCGTCAACCACAGAAACCAAT
The ETS1 binding intensity of the first is higher: 3280 for the first, 2620 for the second.

Work on GGAACAGGAAGCGGCAGAAATAGCAGCCACCGCGGC yielded an ETS1 binding intensity of 960.

What follows are sequences tested against RUNX1 (UniProt Q01196) (assay: RUNX1 binding intensity (PBM fluorescence), RUNX1 alone (arbitrary fluorescence units); higher = stronger binding). Details: RUNX1 concentration 2 nM; ETS1 concentration 0 nM.
RUNX1, sequence (Q01196 whole entry): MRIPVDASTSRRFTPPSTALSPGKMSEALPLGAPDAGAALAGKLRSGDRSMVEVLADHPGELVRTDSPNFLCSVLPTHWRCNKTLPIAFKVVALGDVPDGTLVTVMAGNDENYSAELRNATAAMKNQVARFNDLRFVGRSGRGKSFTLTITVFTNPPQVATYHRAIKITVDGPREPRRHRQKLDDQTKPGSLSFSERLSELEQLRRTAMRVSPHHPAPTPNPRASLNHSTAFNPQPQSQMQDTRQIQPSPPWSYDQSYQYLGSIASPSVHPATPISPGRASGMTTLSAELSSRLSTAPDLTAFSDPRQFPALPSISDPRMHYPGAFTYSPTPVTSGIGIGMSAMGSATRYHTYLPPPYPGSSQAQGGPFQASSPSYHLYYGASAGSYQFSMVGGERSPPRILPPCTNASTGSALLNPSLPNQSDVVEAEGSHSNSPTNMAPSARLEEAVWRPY
Procedure: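 Cooperative gcPBM on 36-bp genomic probes with neighbouring ETS1 and RUNX1 sites. Recombinant human RUNX1 (2 nM) was incubated alone or with ETS1 (25 nM) and detected with anti-RUNX1 antibody plus Alexa488 secondary. Values are medians over 4 replicate spots; the RUNX1+ETS1 data were normalised to the RUNX1-only data. The probes sit in constant array flanks that are not printed.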

Going from TTGAATATGAAAGGAAGTGGTTAGGTGATGTGTTCT to TGAGGGGCTCGCCGGGAAATGTGGTTTAGCGGCCCT, the RUNX1 binding intensity rises from 826 to 832.

Compared with ATCTTTTGATGAGGATGTGGTTTCCAGGCAGGTGCT, CAGGAGCAGTGTAGAGGAAGTGGTTTCCATCACGGA is lower in RUNX1 binding intensity: 902 for the first, 862 for the second.

Going from TCTGGATTTCCTGTGGGGCTCTCCCACAAGCAGTAC to GGGAGGTGTCCAGGAAGTGGTTGGAGAGTCTGGTCT, the RUNX1 binding intensity rises from 721 to 756.

Going from GTGAGAGGAAGTGGGCGCTGGTTTAATGTGGTCAGC to GCCACATATTTCCTGTGACAACCCTGTGGTGTGGCT, the RUNX1 binding intensity rises from 834 to 848.

First: ACAGATAGTGATATCCTGTGGTCAATTCCCTCCCCT
Second: ATTCCTAGAGAGGAAATGCGGGCTCAGGGTGTCGGC
The RUNX1 binding intensity of the first is higher: 1030 for the first, 754 for the second.

Going from TCACATTTTGCCGGATGTGGGTTGAGGGCATGCTGC to GTTGCAGGAAACGATGGGTTTTGTGGTATGAACTGC, the RUNX1 binding intensity rises from 773 to 829.

Source: the supplement of paper PMC10681739
